Reference: ChEMBL document CHEMBL3433997, “St. Jude Leishmania screening dataset” (2016)

target: Glucose transporter (Leishmania mexicana) (UniProt O61059); experiment: ST_JUDE_LEISH: Cytotoxicity at 2uM final concentration against transgenic Leishmania Mexicana promastigotes LmGT2 that are glucose transport deficient and complemented with the L. Mexicana glucose transporter 2. Activity is measured by DNA content using SYBR green in vitro; type: functional

Compound | inhibition
Cc1ccccc1Oc1nc2ccccc2nc1SCC(=O)NC(C)C | -1.86%
O=C(/C=C/c1ccc(Cl)c(Cl)c1)NCCCCCN1CCC(NC(=O)NC2CCCC2)CC1 | 0.26%
N#Cc1ccc2c(c1)CCN(CCC1CCC(Nc3ncnc4ccccc34)CC1)C2 (stereo not given) | 4.21%
Cc1noc(C)c1-c1cccc(CNCc2ccc(-c3cccc(-c4nc5ccccc5[nH]4)c3)cc2)c1 | -4.01%
CO/C(=C\C=C\c1cc2cc(Cl)c(Cl)cc2[nH]1)C(=O)NCCCN1CC(C)N(C)CC1C (stereo not given) | 6.63%
COCCn1c(-c2nc(-c3ccc(F)cc3)cnc2N)nc2ccccc21 | -0.94%
N#CN1CC[C@H](CS(=O)(=O)c2cccc(Br)c2)C1 | 2.05%
COc1cc(Cc2cnc(N)nc2N)cc(OCCCN2C(=O)c3ccccc3C2=O)c1OC | 6.69%
CCc1cn(CCOC)c2ccc(C(=O)N[C@@H](Cc3ccccc3)[C@H](O)CNC(C)(C)CCCC(C)C)cc12 | 1.51%
CC(Nc1ncc(-c2ccsc2)c(-c2nccs2)n1)c1ccc2c(c1)OCCO2 (stereo not given) | 7.42%
CN1CCN(c2nc(NCCc3ccc(O)cc3)nc(NCc3ccccc3-c3ccc(C(F)(F)F)cc3)n2)CC1 | 3.13%
CCN1CCC(N(Cc2ccc(-c3ccc(C(F)(F)F)cc3)cc2)C(=O)Cn2c(CCc3cccc(F)c3F)cc(=O)c3c2CCCC3)CC1 | 0.87%
CC(C)CC(=O)N(Cc1ccc(-c2ccc(CNC3Cc4ccccc4C3)cc2)cc1)C1CCNCC1 | 10.6%
CC(CCCCOCCc1ccccc1)NCC(O)c1cc(Cl)c(N)c(Cl)c1 (stereo not given) | 2.18%
O=C(/C=C/c1ccc([N+](=O)[O-])cc1)N1CCC(CCN2CCC(c3c[nH]c4ccccc34)CC2)CC1 | 2.47%
CCN(CCCN1CCCCC1)c1cc(C)nc(Nc2ccc(Oc3ccccc3)cc2)n1 | 5.44%
Cc1ccc(C)c(S(=O)(=O)Nc2ccc(Br)cc2C(=O)Nc2cccc(C(F)(F)F)c2)c1 | -1.9%
Cn1nc(-c2ccc(NC(=O)Nc3cc(C(F)(F)F)ccc3F)cc2)c2cnc(NCCc3c[nH]cn3)nc21 | 2.46%
Cc1cc(C)c(C)c(OCCCON2C(=N)N=C(N)NC2(C)C)c1C | 2.17%
COc1ccc(CNCc2ccc(F)cc2)cc1-c1ccc(OC)c(S(=O)(=O)NCCN2CCCC2)c1 | 4.28%

Compound | inhibition
CCN(CC)CCNc1cc(C)nc(NC(=N)Nc2ccc(Cl)cc2)n1 | 5.89%
COc1cc(Br)c(NC(=O)Nc2ccc(C(F)(F)F)c(O[C@@H]3CCN(C)C3)c2)cc1OC | 1.55%
CCc1cc2c(cc1OCCN(C)C)N(C(=O)Nc1ccc(-c3ccncc3)c(Cl)c1)CC2 | 3.08%
NC1CCN(CCc2ccc(NS(=O)(=O)c3cccc4ccccc34)cc2)CC1 | 0.61%
CCCCCN1CCCC(NS(=O)(=O)c2ccc(C(=O)Nc3ccc(C(F)(F)F)cc3)cc2)C1 (stereo not given) | 1.89%
O=C(Nc1ccc(C(F)(F)F)cc1)c1ccc(S(=O)(=O)NC2CCN(Cc3ccccc3)C2)cc1 (stereo not given) | 2.71%
CCCO[C@H](C(=O)OC)[C@@H](CC1Cc2ccccc2C1)C(=O)NCCC1=CCCCC1 | 2.2%
CCn1c(-c2nonc2N)nc2c(-c3cccc(Cl)c3)ncc(OCCCNCc3cnc(C)nc3N)c21 | 2.98%
COc1cccc(-c2nn(C)c3sc(C(=O)NCCN4CCN(c5ccccc5F)CC4)cc23)c1 | 0.29%
CCN(c1cc(C)nc(Nc2ccc(Cl)cc2)n1)[C@H]1CCN(Cc2ccccc2)C1 | 6.41%
COc1ccc(Cl)cc1NC(=O)C(C)Nc1ccc(-c2ccccc2)cc1 (stereo not given) | 5.12%
COC(=O)CCCCOc1cc(Cc2cnc(N)nc2N)cc(OC)c1OC | 1.88%
COc1ccc2nccc(NC(=O)C3CCC(NCc4cnc(SC)c([N+](=O)[O-])c4)CC3)c2n1 (stereo not given) | 20.7%
CC1CCN(CCCNc2ccc(C(=O)Nc3ccc(C(F)(F)F)cc3)cc2[N+](=O)[O-])CC1 | 5.07%
CNS(=O)(=O)CCNCc1ccc(-c2ccc3ncnc(Nc4ccc(OCc5ccccc5)cc4)c3c2)o1 | 3.83%
Cc1ccc(Nc2nccc(NCC(O)c3cccc(C)c3)n2)cc1 (stereo not given) | 3.22%
COc1cc(Cn2ccc3c4c(N)nc(N)nc4ccc32)cc(OC)c1OC | 73.1%
Cc1cc(=NN=Cc2ccccn2)c2cc(F)ccc2[nH]1 | 0.4%
COc1ccc(-c2nc3cccnc3n2CC(=O)Nc2cc(Cl)c(Cl)cc2Cl)c(OC)c1 | -2.74%
CCc1ccc(S(=O)(=O)Nc2ccc(CCN3CCC(N4CCCCC4)CC3)cc2)cc1 | 11.4%
